The whole screen tested about 5,500 compounds, of which about 2,000 (36%) were called active. About 18% were inconclusive and are not listed. No stated cut-off is given here; in the data, active means normalized growth mostly below about 0.91 (no sharp cut-off); inconclusive means no clear call, values can overlap the other calls; inactive means mostly above about 0.92. This is one part of the list.
Assay: chemical genetic growth profiling, strain panel (AID 1159580);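 further: tested at 20 µM; growth read once vehicle control cultures reached saturation at 30 °C; 1 = growth at the plate median or of vehicle wells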
Conditions: growth OD
[1] = S. cerevisiae deletion strains, locus YAL013W, strain DEP1, stronger effect = lower value
[2] = S. cerevisiae deletion strains, locus YBR229C, strain ROT2, stronger effect = lower value
[3] = S. cerevisiae deletion strains, locus YDL101C, strain DUN1, stronger effect = lower value
[4] = S. cerevisiae deletion strains, locus YDR150W, strain NUM1, stronger effect = lower value
[5] = S. cerevisiae deletion strains, locus YEL061C, strain CIN8, stronger effect = lower value
[6] = S. cerevisiae deletion strains, locus YGR078C, strain PAC10, stronger effect = lower value
[7] = S. cerevisiae deletion strains, locus YGR229C, strain SMI1, stronger effect = lower value
[8] = S. cerevisiae deletion strains, locus YHR030C, strain SLT2, stronger effect = lower value
[9] = S. cerevisiae deletion strains, locus YHR087W, strain rtc3, stronger effect = lower value
[10] = S. cerevisiae deletion strains, locus YJL187C, strain SWE1, stronger effect = lower value
[11] = S. cerevisiae deletion strains, locus YJR043C, strain POL32, stronger effect = lower value
[12] = S. cerevisiae deletion strains, locus YJR075W, strain HOC1, stronger effect = lower value
[13] = S. cerevisiae deletion strains, locus YLR039C, strain RIC1, stronger effect = lower value
[14] = S. cerevisiae deletion strains, locus YLR058C, strain SHM2 (second series), stronger effect = lower value
[15] = S. cerevisiae deletion strains, locus YLR085C, strain ARP6, stronger effect = lower value
[16] = S. cerevisiae deletion strains, locus YLR262C, strain YPT6, stronger effect = lower value
[17] = S. cerevisiae deletion strains, locus YML094W, strain GIM5, stronger effect = lower value
[18] = S. cerevisiae deletion strains, locus YMR219W, strain ESC1, stronger effect = lower value
[19] = S. cerevisiae deletion strains, locus YMR263W, strain SAP30, stronger effect = lower value
[20] = S. cerevisiae deletion strains, locus YMR307W, strain GAS1, stronger effect = lower value
[21] = S. cerevisiae deletion strains, locus YNL153C, strain GIM3, stronger effect = lower value
[22] = S. cerevisiae deletion strains, locus YNL298W, strain CLA4 (second series), stronger effect = lower value
[23] = S. cerevisiae deletion strains, locus YNL322C, strain KRE1, stronger effect = lower value
[24] = S. cerevisiae deletion strains, locus YNR030W, strain Alg12, stronger effect = lower value
[25] = S. cerevisiae deletion strains, locus YOL006C, strain TOP1, stronger effect = lower value
[26] = S. cerevisiae deletion strains, locus YPL055C, strain LGE1, stronger effect = lower value
[27] = S. cerevisiae deletion strains, locus YPL241C, strain CIN2, stronger effect = lower value
[28] = S. cerevisiae deletion strains, locus YPR135W, strain CTF4, stronger effect = lower value
[29] = S. cerevisiae deletion strains, locus YCL061C, strain MRC1, stronger effect = lower value
[30] = S. cerevisiae deletion strains, locus YDL134C, strain PPH21, stronger effect = lower value
[31] = S. cerevisiae deletion strains, locus YKL190W, strain CNB1, stronger effect = lower value

Measured: normalized growth

COc1ccc(-n2c(SCc3ccc(Br)cc3)nnc2-c2ccco2)cc1
active: [16] 0.803
inactive: [1] 0.972 | [2] 1 | [3] 1 | [4] 0.962 | [5] 1.01 | [6] 0.987 | [7] 0.978 | [8] 0.79 | [9] 0.996 | [10] 1.01 | [11] 0.98 | [12] 0.969 | [13] 0.803 | [14] 0.989 | [15] 0.947 | [17] 0.993 | [18] 0.993 | [19] 0.989 | [20] 0.893 | [21] 0.996 | [22] 0.917 | [23] 0.984 | [24] 0.966 | [25] 0.889 | [26] 0.976 | [27] 0.986 | [28] 0.844

S=c1[nH]nc(-c2ccco2)n1-c1ccc2c(c1)OCCO2
inactive: [1] 0.998 | [2] 0.985 | [29] 0.994 | [3] 0.989 | [30] 0.991 | [4] 1.02 | [5] 1.02 | [6] 0.979 | [8] 1.05 | [9] 0.983 | [11] 0.987 | [12] 0.985 | [31] 0.989 | [13] 0.972 | [14] 0.98 | [15] 0.994 | [16] 0.991 | [17] 1 | [18] 0.991 | [19] 1.02 | [20] 1.05 | [21] 0.993 | [22] 1.01 | [23] 0.988 | [24] 1.01 | [25] 0.978 | [26] 0.971 | [27] 1 | [28] 1.06 | S. cerevisiae strains, strain wild type, stronger effect = lower value 0.979

O=C(CSc1nnc(-c2ccco2)n1-c1ccc2c(c1)OCCO2)c1cccc(F)c1
inactive: [1] 0.983 | [2] 1 | [29] 0.997 | [3] 0.987 | [30] 1 | [4] 1.01 | [5] 0.984 | [6] 0.988 | [7] 1 | [8] 0.961 | [9] 1 | [10] 1.01 | [11] 0.997 | [12] 1.01 | [31] 1 | [13] 0.916 | [14] 1.01 | [15] 0.978 | [16] 0.954 | [17] 0.983 | [18] 0.988 | [19] 0.909 | [20] 0.77 | [21] 0.988 | [22] 0.977 | [23] 0.989 | [24] 0.988 | [26] 0.968 | [27] 0.994 | [28] 0.854

Cn1cnc2c(NC3CCCC3)ncnc21
inactive: [1] 0.992 | S. cerevisiae deletion strains, locus YAL040C, strain CLN3, stronger effect = lower value 0.993 | S. cerevisiae deletion strains, locus YCL061C, strain MRC1 (second series), stronger effect = lower value 1 | [4] 0.999 | S. cerevisiae deletion strains, locus YDR363W, strain ESC2, stronger effect = lower value 1 | S. cerevisiae deletion strains, locus YER002W, strain NOP16, stronger effect = lower value 1.01 | [19] 1 | [20] 0.989 | S. cerevisiae deletion strains, locus YNL128W, strain TEP1, stronger effect = lower value 1 | [21] 1.02 | S. cerevisiae deletion strains, locus YNL175C, strain NOP13, stronger effect = lower value 1.04 | S. cerevisiae deletion strains, locus YNL197C, strain WHI3, stronger effect = lower value 1 | S. cerevisiae deletion strains, locus YNL224C, strain SQS1, stronger effect = lower value 0.997 | S. cerevisiae deletion strains, locus YOR083W, strain WHI5 (second series), stronger effect = lower value 0.984
